Screening results from PubChem BioAssay.
BL2 CD40 inh: inhibitors of CD40-induced NF-kB signaling, primary screen, BL2 cells, luciferase reporter, single point; CD40L-induced, 4 h; AID 1053188, 2014; hit rate 0.94% among 83,000; inhibition, % at 10 µM;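 active = mean inhibition of at least 50% with a set share of replicates also reaching that level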
Large screens that a line does not name were inactive. Many of the other results were omitted from the sample, so hits are more common in it than they were.

N#C[C@H]1[C@H](c2ccc(C#Cc3cccc(F)c3)cc2)[C@@H](CO)N1C(=O)C1CCCC1	none
COCCNC(=O)C[C@@H]1C[C@@H]2c3cc(NC(=O)CN(C)C)ccc3O[C@@H]2[C@@H](CO)O1	none
Cn1cnc(CCNC(=O)C[C@H]2CC[C@@H]3[C@H](COC[C@H](O)CN3C(=O)Nc3ccc(C(F)(F)F)cc3)O2)c1	none
O=C(C[C@H]1C[C@H]2c3cc(NC(=O)Nc4ccc(F)cc4)ccc3O[C@H]2[C@@H](CO)O1)NC1CCCC1	none
COc1ccc(NC(=O)N(C)C[C@H]2OCc3ccccc3-c3c(n(C)c4ccccc34)C(=O)N([C@@H](C)CO)C[C@H]2C)cc1	none
Cc1sc2ccccc2[n+]1CC(=O)O	none
C[C@H](CO)N1C[C@H](C)[C@H](CN(C)CC2CCCCC2)Oc2ccc(NC(=O)Nc3ccc(C(F)(F)F)cc3)cc2C1=O	BL2 CD40 inh 69.0
COc1ccc(-c2ccccc2[C@H]2[C@@H](CO)N(C(=O)C3CCOCC3)[C@H]2C#N)cc1	none
c1csc(-c2nc3ccccc3s2)c1	none
CCCN1CCC2(CC1)CN(Cc1ccc3c(c1)OCO3)[C@H](CO)c1[nH]c3cc(OC)ccc3c12	none
